OPRM1-OPRD1 ag – agonists of OPRM1-OPRD1 heterodimerization, primary screen, cell-based, luminescence | activation, % at 9.3 µM | 340,000 tested, 0.3% active | Mu-type opioid receptor (Homo sapiens) + Delta-type opioid receptor (Homo sapiens), … | AID 504326, 2011 | cells; in the data active = activation above about 18%
HTR5A ag – HTR5A agonists in luminescence cell assay, primary screen, counter-screen for OPRM1-OPRD1 heterodimer agonist project, full-deck HTS | 5-hydroxytryptamine receptor 5A (Homo sapiens), P47898 | cell-based | activation, % at 9.3 µM | 340,000 tested, 0.61% active | AID 504692, 2011; in the data active = activation mostly above about 9.5%, no sharp cut-off; inactive = mostly below about 7.6%
Target sequence (P47898 whole entry, looked up): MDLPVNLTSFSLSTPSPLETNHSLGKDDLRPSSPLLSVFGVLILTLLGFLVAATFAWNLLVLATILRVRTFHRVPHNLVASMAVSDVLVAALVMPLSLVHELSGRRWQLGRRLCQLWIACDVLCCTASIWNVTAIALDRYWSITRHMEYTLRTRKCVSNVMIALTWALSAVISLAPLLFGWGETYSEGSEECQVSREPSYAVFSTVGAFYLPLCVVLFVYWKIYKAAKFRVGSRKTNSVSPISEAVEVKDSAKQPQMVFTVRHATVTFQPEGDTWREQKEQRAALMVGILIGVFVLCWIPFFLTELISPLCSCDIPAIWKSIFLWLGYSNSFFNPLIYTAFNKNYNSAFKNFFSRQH
OPRM1-OPRD1 inv – inverse agonists of MOR-DOR heterodimerization, primary screen, cell-based, luminescence; cell-based MOR-DOR heterodimer luminescence, inverse agonism; inhibition, % at 9.3 µM; 340,000 tested, 0.21% active; AID 504357, 2011; in the data active = inhibition above about 22%, passing the limit was not always enough
HTR5A inv ag – HTR5A inverse agonists in luminescence cell assay, primary screen, counter-screen for OPRM1-OPRD1 heterodimer inverse agonist project, full-deck HTS; HTR5A cell line, inverse agonism; inhibition, % at 9.3 µM; 340,000 tested, 0.083% active; in the data active = inhibition mostly above about 23%, no sharp cut-off; inactive = mostly below about 18%
Large screens that a line does not name were inactive. The list is not random: actives were taken first. Their share in the collection is about 1.1%.

O=C1CCC/C=C/C[C@H](CC(=O)N(CCO)Cc2ccccc2)C(=O)N[C@@H](Cc2ccccc2)CO1	none
CCn1c(=O)cc(OCC(=O)NCCc2cccc(C)c2)c2ccccc21	HTR5A ag 12
COc1cc(C(=O)O)cc(NC(=O)c2ccco2)c1OC	HTR5A ag 12
CS(=O)(=O)N1CCN(c2ccc(NC(=O)c3ccc(-c4ccc(Cl)cc4)o3)cc2)CC1	HTR5A ag 11.8
O=S(=O)(NCc1ccccc1F)c1cccc(S(=O)(=O)N2CCOCC2)c1	none
O=C1CC(c2ccc(F)cc2)Cc2nc(N3CCOCC3)ncc21 (stereo not drawn)	none
C=CCN(CC=C)C(=O)CN1C(=O)NC(c2ccccc2)(c2ccccc2)C1=O	none
Cn1c(N)c(C(=O)CSc2nn(-c3ccc(F)cc3)c(=S)s2)c(=O)n(C)c1=O	none
CN(C)c1cccc(NC(=O)CCc2ccccc2)c1	none
Cc1nc2sc(C(c3ccc(Cl)cc3)N3CC(C)OC(C)C3)c(O)n2n1 (stereo not drawn)	HTR5A ag 11.3
COCCNC(=O)C1CCC(CNS(=O)(=O)c2ccc3c(c2)CC(C)N3C(=O)C2CC2)CC1 (stereo not drawn)	HTR5A ag 12
CCN(CC)CCn1c(SCC(=O)Nc2ccc3c(c2)CCC3)nc2ccccc2c1=O	HTR5A ag 12
CCOc1ccc(NC(=O)Cn2nnc(C(=O)NCc3ccc4c(c3)OCO4)c2N)cc1	HTR5A ag 13.3
Cc1cccc(CC2S/C(=N/N=C/c3ccco3)N(c3ccccc3)C2=O)c1 (stereo not drawn)	HTR5A ag 14
CS(=O)(=O)c1ccc(C(=O)Nc2nc(-c3ccco3)c(-c3ccco3)s2)cc1	HTR5A ag 44.5
Cc1ccc2c(c1)c1c3n2CCN(C(=O)CN2CCN(C)CC2)C3CCC1 (stereo not drawn)	HTR5A ag 9.1
COc1ccc(CN(CCC(c2ccccc2)c2ccc(OC(C)C)cc2)C(=O)CCl)cc1OC (stereo not drawn)	OPRM1-OPRD1 ag 82, HTR5A ag 52
CC(=O)Nc1ccc(-c2csc(Nc3ccc(Cl)cn3)n2)cc1	HTR5A ag 11
Cc1ccc(C)c(Cn2cnc3c(nnn3-c3ccc(F)cc3)c2=O)c1	HTR5A ag 10.3
Cc1c(/C=N\NC(=O)c2csc3ccccc23)cnn1C	HTR5A ag 10.7
COc1ccc(CCNC(=O)CC2SC(=NCc3ccccc3OC)NC2=O)cc1 (stereo not drawn)	none
CCN(CC)c1ccc(C(=C2C=CC(=[N+](CC)CC)C=C2)c2ccccc2)cc1	OPRM1-OPRD1 ag 52.3
Cc1ccc(S(=O)(=O)N2CCC(C(=O)NCC(C)(C)N3CCOCC3)CC2)c(C)c1	none
COc1ccc(C(=O)NNC(=O)CSc2nnc(C3CC3)n2C)cc1	none
Cn1nnc(NC(=S)NC(=O)c2ccco2)n1	none
O=C(COc1cc2oc(=O)c3c(c2cc1Cl)CCC3)Nc1ccc(CN2CCOCC2)cc1	none
O=C(NCCCCCCCN1CCCCCCC1)C(C1CCCCC1)C1CCCCC1	none
Cc1cnc2c(c1)C(=O)c1ccccc1-2	none
COc1ccccc1CNC(=O)CN1C(=O)NC2(CCCCCC2)C1=O	none
CCOc1cc(/C=C2\C(=O)N(Cc3ccc(C)cc3)C(C)=C2C(=O)OC)ccc1O	HTR5A ag 16
Cc1ccc(-c2nnn(CC(=O)N(CC3CCCO3)C(C(=O)NC3CCCC3)c3ccc(O)cc3)n2)o1 (stereo not drawn)	HTR5A ag 9.4
CCC(=O)N1CCc2cc(S(=O)(=O)N3CCCC3)ccc21	none
c1ccc(-c2csc(CN3CCCCC3)n2)cc1	none
Cc1cc(C)cc(N(CCC#N)C(=O)CSC2=Nc3ccccc3C3CC=NN23)c1 (stereo not drawn)	HTR5A ag 12
Cn1c(CN2CCCCC2)nc2cc(NC(=O)c3ccc(F)cc3)ccc21	HTR5A ag 9.2
CC(C)Oc1ccc(CNC(=O)Cn2ccc3cc(S(=O)(=O)N4CCCC4)ccc32)cc1	HTR5A ag 8.3
O=C1CC(C(=O)O)S/C(=N\NC(=O)c2ccccc2)N1 (stereo not drawn)	HTR5A ag 12
N#Cc1ccncc1S(=O)c1ccc(Cl)cc1 (stereo not drawn)	none
O=S(=O)(c1ccc(Cl)cc1)N(CCCN1CCOCC1)Cc1cccs1	HTR5A ag 10.6
CCC1Nc2ncnc(N3CCCCC3)c2N(Cc2ccc(Br)cc2)C1=O (stereo not drawn)	none
CCN1CCc2c(sc(NC(=O)Cc3ccccc3)c2C(N)=O)C1	none
CCC1Nc2ncnc(N3CCN(c4ccccn4)CC3)c2N(Cc2ccc(Cl)cc2)C1=O (stereo not drawn)	OPRM1-OPRD1 inv 80, HTR5A inv ag 77
CCc1nnc(NS(=O)(=O)c2ccc(NS(=O)(=O)c3ccccc3[N+](=O)[O-])cc2)s1	none
CN(C)S(=O)(=O)c1ccc(/C(O)=C2/C(=O)C(=O)N(Cc3cccnc3)C2c2ccncc2)cc1 (stereo not drawn)	none
CCN(CC(=O)Nc1ccc2c(c1)OCCO2)CC(=O)Nc1ccc(C)c(S(=O)(=O)N(C)C)c1	none
COc1cc(/C=C/C(=O)OCC(=O)Nc2cc(S(=O)(=O)N3CCCC3)ccc2Cl)cc(OC)c1OC	none
C/C(=N\Nc1nc2ccccc2[nH]1)c1ccccn1	OPRM1-OPRD1 inv 61
CN1CCC(N(C)C(=O)c2sc3cc(F)ccc3c2Cl)CC1	none
CCOc1cc(CNCc2cccnc2)cc(Br)c1OCC(N)=O	HTR5A ag 10
CCCSC1=C(C#N)C(c2ccc(OC)cc2)C2=C(CC(C)(C)CC2=O)N1 (stereo not drawn)	HTR5A ag 11
O=C(NC1CC1)C1CC(=O)N(c2cccc(Cl)c2Cl)C1 (stereo not drawn)	none
O=C(Cc1ccccc1F)Nc1ccc2c(c1)CCC2	HTR5A ag 9.6
Cc1nnc(SCCC(=O)Nc2ccccc2Cl)o1	none
CC(C)CC1NC(=O)N(CC(=O)Nc2ccc3c(c2)OCCO3)C1=O (stereo not drawn)	HTR5A ag 11.0
Cc1ccc(CN2CCC(=O)N2)cc1	none
CC(=O)Nc1ccc(C(=O)NCC(c2ccco2)N(C)C)cc1 (stereo not drawn)	none
COc1ccc(NC(=O)Nc2cccc3c2O[C@H](CN(C)S(=O)(=O)c2c(C)noc2C)[C@@H](C)CN([C@H](C)CO)C3=O)cc1	HTR5A ag 10
Cc1ccc(C(=O)COC(=O)C(C)N2C(=O)C3C4CCC(C4)C3C2=O)cc1C (stereo not drawn)	none
CC(C)CNS(=O)(=O)c1cc(C(=O)OCC(=O)c2ccc3c(c2)OCCO3)c(Cl)cc1Cl	none
CCn1c(SCC(=O)Nc2ccc3c(c2)oc2ccccc23)nnc1-c1ccc(N)cc1	HTR5A ag 10.6
CCN(CC)c1ccc(NC(=O)Nc2cccc(C(C)=O)c2)cc1	HTR5A ag 13
CC(C)(C)c1nn(-c2ccccc2)c2[nH]c(=O)c(CNCc3ccc4c(c3)OCO4)cc12	HTR5A ag 12
COc1ccc(OC)c(C2=CC(=O)C[C@H](c3ccc4c(c3)OCO4)C2)c1	none
COC(=O)c1cc(NS(=O)(=O)c2ccc(N3CCOCC3)c(NC(C)=O)c2)cc(C(=O)OC)c1	none
Cc1ccc(/C=C/C(=O)O)cc1S(=O)(=O)NCc1ccco1	none

Screening data deposited in PubChem by The Scripps Research Institute Molecular Screening Center.
